Data on 25 sequences can be found in article PMC5700166.

Holding throughout (experiment): protein-binding microarray (PBM); PBM: ~300 nM protein, 6 mM HEPES pH 7.8, 80 mM KCl, 0.5 mM EDTA, 0.5 mM EGTA, 6% glycerol, 35 ng/ul poly-dIdC, 1% milk, 1 h, room temperature; Ap Aiptasia and Nv Nematostella (sea anemones) / Co Capsaspora / Aq Amphimedon (sponge) / Dm Drosophila / Hu human; RHD is the Rel homology domain; high values mean tight binding
Common to all, as to settings: dsDNA, one strand shown

The target of one assay is T1, GST-Ap-NF-kB RHD (Exaiptasia pallida (Aiptasia), UniProt A0A913YAJ5 2-422).
T1 sequence: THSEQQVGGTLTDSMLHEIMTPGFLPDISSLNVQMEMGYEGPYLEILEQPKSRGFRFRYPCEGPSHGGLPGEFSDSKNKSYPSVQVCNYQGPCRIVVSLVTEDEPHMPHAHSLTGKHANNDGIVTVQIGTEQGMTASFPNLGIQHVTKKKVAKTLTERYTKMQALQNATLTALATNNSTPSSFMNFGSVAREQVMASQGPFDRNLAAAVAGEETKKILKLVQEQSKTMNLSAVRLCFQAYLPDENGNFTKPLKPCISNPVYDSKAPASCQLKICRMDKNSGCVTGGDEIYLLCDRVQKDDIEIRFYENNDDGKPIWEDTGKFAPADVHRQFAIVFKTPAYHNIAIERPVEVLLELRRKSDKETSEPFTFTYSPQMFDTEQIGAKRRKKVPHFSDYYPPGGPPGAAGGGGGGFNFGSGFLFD

Assay [1] addresses T2, GST-Nv-NF-kB (Cys allele) (Nematostella vectensis, UniProt E5G601 2-411).
T2 sequence: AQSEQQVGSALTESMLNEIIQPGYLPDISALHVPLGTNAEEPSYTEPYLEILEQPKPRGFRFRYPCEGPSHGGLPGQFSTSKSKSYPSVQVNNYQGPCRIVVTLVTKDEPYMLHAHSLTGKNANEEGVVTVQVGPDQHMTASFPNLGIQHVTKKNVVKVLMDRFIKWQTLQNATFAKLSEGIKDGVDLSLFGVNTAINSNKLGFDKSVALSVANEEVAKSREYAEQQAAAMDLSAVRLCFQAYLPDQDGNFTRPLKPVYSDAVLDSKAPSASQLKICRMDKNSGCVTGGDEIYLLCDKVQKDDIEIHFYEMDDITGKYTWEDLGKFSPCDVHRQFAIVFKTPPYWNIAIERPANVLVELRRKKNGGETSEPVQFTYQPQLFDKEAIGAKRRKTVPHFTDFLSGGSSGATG

A further assay addresses T3, GST-Co-NF-kB (Capsaspora owczarzaki, UniProt F1ARL5 200-546).
T3 sequence: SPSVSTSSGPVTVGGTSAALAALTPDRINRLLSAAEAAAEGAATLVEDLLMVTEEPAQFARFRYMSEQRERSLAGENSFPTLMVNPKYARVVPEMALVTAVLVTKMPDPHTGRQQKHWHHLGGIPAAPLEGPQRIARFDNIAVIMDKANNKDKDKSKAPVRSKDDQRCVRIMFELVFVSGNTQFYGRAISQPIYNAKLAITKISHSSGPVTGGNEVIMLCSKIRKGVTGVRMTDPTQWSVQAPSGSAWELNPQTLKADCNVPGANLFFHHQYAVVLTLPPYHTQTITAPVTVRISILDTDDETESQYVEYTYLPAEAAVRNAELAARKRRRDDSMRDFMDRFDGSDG

Another assay concerns the target T4, GST-Dm-Relish (Drosophila melanogaster, UniProt Q94527 99-473).
T4 sequence: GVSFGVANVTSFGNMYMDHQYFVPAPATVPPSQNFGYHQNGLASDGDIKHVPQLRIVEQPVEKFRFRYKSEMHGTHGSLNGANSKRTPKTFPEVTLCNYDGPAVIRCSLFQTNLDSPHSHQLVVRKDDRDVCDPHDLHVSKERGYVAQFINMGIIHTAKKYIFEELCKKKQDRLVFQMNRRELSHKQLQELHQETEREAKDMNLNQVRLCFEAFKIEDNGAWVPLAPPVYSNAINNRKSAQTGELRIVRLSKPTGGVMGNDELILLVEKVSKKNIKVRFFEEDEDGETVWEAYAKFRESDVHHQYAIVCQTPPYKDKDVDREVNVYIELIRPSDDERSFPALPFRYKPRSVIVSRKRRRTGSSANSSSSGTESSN

The next assay concerns the target T5, GST-Aq-NF-kB (Amphimedon queenslandica, UniProt A9Y5G7 2-389).
T5 sequence: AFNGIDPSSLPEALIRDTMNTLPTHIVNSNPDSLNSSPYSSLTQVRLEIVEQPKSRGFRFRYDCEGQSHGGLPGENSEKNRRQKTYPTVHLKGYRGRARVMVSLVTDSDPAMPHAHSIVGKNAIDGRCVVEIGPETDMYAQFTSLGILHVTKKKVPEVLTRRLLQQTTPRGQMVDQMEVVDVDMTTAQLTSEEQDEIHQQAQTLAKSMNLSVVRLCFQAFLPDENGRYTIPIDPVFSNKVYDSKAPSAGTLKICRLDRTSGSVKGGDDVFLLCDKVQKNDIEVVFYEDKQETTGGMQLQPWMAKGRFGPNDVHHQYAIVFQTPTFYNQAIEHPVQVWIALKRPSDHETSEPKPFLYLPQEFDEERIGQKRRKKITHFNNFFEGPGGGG

For “CCGATTAACATCACGCAATTCCCTGATGTTAATCGGGTCTTGATTCGCTTGACGCTGCTG”, the binding signal was found to be 2.72 z-score with GST-Ap-NF-kB RHD; 4.1 z-score in assay [1]; 2.33 z-score with GST-Co-NF-kB; 1.52 z-score in the assay with GST-Dm-Relish; 3.43 z-score with GST-Aq-NF-kB.
“CCGATTAACATCAGGGGGATGTATGATGTTAATCGGGTCTTGATTCGCTTGACGCTGCTG”: the binding signal came to 4.97 z-score with GST-Ap-NF-kB RHD; 4.88 z-score in assay [1]; 4.13 z-score with GST-Co-NF-kB; 4.17 z-score with GST-Dm-Relish; 4.11 z-score with GST-Aq-NF-kB.
In the case of “CCGATTAACATCAAACCCCCCCCTGATGTTAATCGGGTCTTGATTCGCTTGACGCTGCTG”, the binding signal worked out at 7.29 z-score with GST-Ap-NF-kB RHD; 5.16 z-score in assay [1]; 4.79 z-score with GST-Co-NF-kB; 6.75 z-score with GST-Dm-Relish; 5.35 z-score with GST-Aq-NF-kB.
For the sequence “CCGATTAACATCAAATTCCCAGATGATGTTAATCGGGTCTTGATTCGCTTGACGCTGCTG”, the binding signal was determined as 2.43 z-score in the assay with GST-Ap-NF-kB RHD; 3.57 z-score in assay [1]; 3.87 z-score in the assay with GST-Co-NF-kB; 3.52 z-score with GST-Dm-Relish; 2.42 z-score with GST-Aq-NF-kB.
Turning to “CCGATTAACATCACCCAACCCCCTGATGTTAATCGGGTCTTGATTCGCTTGACGCTGCTG”, the binding signal with GST-Ap-NF-kB RHD was 4.6 z-score; in assay [1], 2.94 z-score; in the assay with GST-Co-NF-kB, 2.21 z-score; with GST-Dm-Relish, 4.3 z-score; with GST-Aq-NF-kB, 3.45 z-score.
Taken in the same sequence, the figures for “CCGATTAACATCACCTTCCCCCCTGATGTTAATCGGGTCTTGATTCGCTTGACGCTGCTG” were 4.15 z-score, 4.07 z-score, 7.1 z-score, 3.79 z-score and 4.32 z-score.
In the same order, the values of “CCGATTAACATCAGGGAAAATGATGATGTTAATCGGGTCTTGATTCGCTTGACGCTGCTG” are 2.8 z-score, 4.26 z-score, 3.42 z-score, 1.15 z-score and 3.05 z-score.
Turning to “CCGATTAACATCAAAATTCCCAATGATGTTAATCGGGTCTTGATTCGCTTGACGCTGCTG”, the binding signal in the assay with GST-Ap-NF-kB RHD is 3.1 z-score; in assay [1], 4.95 z-score; with GST-Co-NF-kB, 4.01 z-score; with GST-Dm-Relish, 5.17 z-score; with GST-Aq-NF-kB, 4.03 z-score.
“CCGATTAACATCAGGGGGGGTGATGATGTTAATCGGGTCTTGATTCGCTTGACGCTGCTG”: the binding signal with GST-Ap-NF-kB RHD turned out to be 3.51 z-score; in assay [1], 4.08 z-score; with GST-Co-NF-kB, 4.48 z-score; in the assay with GST-Dm-Relish, 4.26 z-score; with GST-Aq-NF-kB, 4.36 z-score.
Taken in the same sequence, the figures for “CCGATTAACATCAGAATTCCCACTGATGTTAATCGGGTCTTGATTCGCTTGACGCTGCTG” were 2.58 z-score, 4.12 z-score, 2.92 z-score, 4.09 z-score and 3.19 z-score.
Taken in the same sequence, the figures for “CCGATTAACATCACGTTCCCCCCTGATGTTAATCGGGTCTTGATTCGCTTGACGCTGCTG” were 6.32 z-score, 5.07 z-score, 9.5 z-score, 4.11 z-score and 4.43 z-score.
Turning to “CCGATTAACATCACAACCCCCCCTGATGTTAATCGGGTCTTGATTCGCTTGACGCTGCTG”, the binding signal was 5.55 z-score with GST-Ap-NF-kB RHD; 3.59 z-score in assay [1]; 3.83 z-score with GST-Co-NF-kB; 6.16 z-score with GST-Dm-Relish; 4.6 z-score in the assay with GST-Aq-NF-kB.
In the same order, the values of “CCGATTAACATCAGGGGGGACAATGATGTTAATCGGGTCTTGATTCGCTTGACGCTGCTG” are 4.56 z-score, 4.19 z-score, 6.09 z-score, 2.95 z-score and 4.16 z-score.
In the same order, the values of “CCGATTAACATCAAAACTTCCCATGATGTTAATCGGGTCTTGATTCGCTTGACGCTGCTG” are 3.04 z-score, 3.7 z-score, 2.63 z-score, 4.52 z-score and 4.42 z-score.
For the sequence “CCGATTAACATCAGGCATTCCCATGATGTTAATCGGGTCTTGATTCGCTTGACGCTGCTG”, the binding signal was 1.57 z-score in the assay with GST-Ap-NF-kB RHD; 2 z-score in assay [1]; 1.54 z-score with GST-Co-NF-kB; 3.64 z-score with GST-Dm-Relish; 2.75 z-score in the assay with GST-Aq-NF-kB.
Consider “CCGATTAACATCACGGACTCCCCTGATGTTAATCGGGTCTTGATTCGCTTGACGCTGCTG”, for which the binding signal in the assay with GST-Ap-NF-kB RHD was 5.18 z-score; in assay [1] it was 3.32 z-score; in the assay with GST-Co-NF-kB, 3.37 z-score; with GST-Dm-Relish it was 6.19 z-score; with GST-Aq-NF-kB it was 4.33 z-score.
As for “CCGATTAACATCAATTGCCCCCCTGATGTTAATCGGGTCTTGATTCGCTTGACGCTGCTG”, the binding signal with GST-Ap-NF-kB RHD is 4.5 z-score; in assay [1], 2.81 z-score; with GST-Co-NF-kB, 5.24 z-score; with GST-Dm-Relish, 3.87 z-score; with GST-Aq-NF-kB, 4.63 z-score.
On to “CCGATTAACATCACATACTCCCCTGATGTTAATCGGGTCTTGATTCGCTTGACGCTGCTG”, for which the binding signal with GST-Ap-NF-kB RHD amounted to 4.4 z-score; in assay [1], 3.45 z-score; with GST-Co-NF-kB, 3.69 z-score; with GST-Dm-Relish, 1.57 z-score; with GST-Aq-NF-kB, 3.42 z-score.
In the same order, the values of “CCGATTAACATCAGGGAACGCCCTGATGTTAATCGGGTCTTGATTCGCTTGACGCTGCTG” are 2.68 z-score, 2.74 z-score, 1.21 z-score, 4.32 z-score and 5.25 z-score.
Taken in the same sequence, the figures for “CCGATTAACATCAGGGAATTCACTGATGTTAATCGGGTCTTGATTCGCTTGACGCTGCTG” were 4.74 z-score, 5.33 z-score, 3.01 z-score, 8.25 z-score and 6.46 z-score.
Taken in the same sequence, the figures for “CCGATTAACATCAGGCTTTCCCATGATGTTAATCGGGTCTTGATTCGCTTGACGCTGCTG” were 1.49 z-score, 2.94 z-score, 2.07 z-score, 2.07 z-score and 2.88 z-score.
Regarding “CCGATTAACATCAAATGGGAATTTGATGTTAATCGGGTCTTGATTCGCTTGACGCTGCTG”, the binding signal with GST-Ap-NF-kB RHD was found to be 1.19 z-score; in assay [1] it was 4.5 z-score; with GST-Co-NF-kB it was 1.12 z-score; in the assay with GST-Dm-Relish it was 4.52 z-score; with GST-Aq-NF-kB, 2.35 z-score.
In the same order, the values of “CCGATTAACATCAGGCCACCCCCTGATGTTAATCGGGTCTTGATTCGCTTGACGCTGCTG” are 3.91 z-score, 2.49 z-score, 2.66 z-score, 5.42 z-score and 5.7 z-score.
On to “CCGATTAACATCACTTCCCCCCATGATGTTAATCGGGTCTTGATTCGCTTGACGCTGCTG”, for which the binding signal was found to be 4.7 z-score in the assay with GST-Ap-NF-kB RHD; 4.18 z-score in assay [1]; 8.31 z-score in the assay with GST-Co-NF-kB; 3.34 z-score in the assay with GST-Dm-Relish; 3.86 z-score in the assay with GST-Aq-NF-kB.
“CCGATTAACATCAGGGAAAACACTGATGTTAATCGGGTCTTGATTCGCTTGACGCTGCTG”: the binding signal with GST-Ap-NF-kB RHD worked out at 3.49 z-score; in assay [1] it was 4.89 z-score; with GST-Co-NF-kB, 4.18 z-score; with GST-Dm-Relish, 5.1 z-score; with GST-Aq-NF-kB it was 6.06 z-score.
